# Assay results reported in publication PMC4336329 (PLoS ONE, 2015).
# Screen size: about 310,000 compounds; about 14,000 (4.5%) showed an effect of 50% or more. Effects have a minus sign here. The list comes from a sample in which strong results are over-represented; it also holds similar structures and randomly drawn compounds.
# Target: human ether-à-go-go-related gene (hERG) potassium channel (human, UniProt Q12809)
# Test: primary screen, population patch clamp on CHO cells stably expressing hERG; higher = less effect of the substance
# 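Also: peak tail current of the secondary pulse compared with the same well before compound.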
# Sequence of human ether-à-go-go-related gene (hERG) potassium channel (Q12809 whole entry, looked up): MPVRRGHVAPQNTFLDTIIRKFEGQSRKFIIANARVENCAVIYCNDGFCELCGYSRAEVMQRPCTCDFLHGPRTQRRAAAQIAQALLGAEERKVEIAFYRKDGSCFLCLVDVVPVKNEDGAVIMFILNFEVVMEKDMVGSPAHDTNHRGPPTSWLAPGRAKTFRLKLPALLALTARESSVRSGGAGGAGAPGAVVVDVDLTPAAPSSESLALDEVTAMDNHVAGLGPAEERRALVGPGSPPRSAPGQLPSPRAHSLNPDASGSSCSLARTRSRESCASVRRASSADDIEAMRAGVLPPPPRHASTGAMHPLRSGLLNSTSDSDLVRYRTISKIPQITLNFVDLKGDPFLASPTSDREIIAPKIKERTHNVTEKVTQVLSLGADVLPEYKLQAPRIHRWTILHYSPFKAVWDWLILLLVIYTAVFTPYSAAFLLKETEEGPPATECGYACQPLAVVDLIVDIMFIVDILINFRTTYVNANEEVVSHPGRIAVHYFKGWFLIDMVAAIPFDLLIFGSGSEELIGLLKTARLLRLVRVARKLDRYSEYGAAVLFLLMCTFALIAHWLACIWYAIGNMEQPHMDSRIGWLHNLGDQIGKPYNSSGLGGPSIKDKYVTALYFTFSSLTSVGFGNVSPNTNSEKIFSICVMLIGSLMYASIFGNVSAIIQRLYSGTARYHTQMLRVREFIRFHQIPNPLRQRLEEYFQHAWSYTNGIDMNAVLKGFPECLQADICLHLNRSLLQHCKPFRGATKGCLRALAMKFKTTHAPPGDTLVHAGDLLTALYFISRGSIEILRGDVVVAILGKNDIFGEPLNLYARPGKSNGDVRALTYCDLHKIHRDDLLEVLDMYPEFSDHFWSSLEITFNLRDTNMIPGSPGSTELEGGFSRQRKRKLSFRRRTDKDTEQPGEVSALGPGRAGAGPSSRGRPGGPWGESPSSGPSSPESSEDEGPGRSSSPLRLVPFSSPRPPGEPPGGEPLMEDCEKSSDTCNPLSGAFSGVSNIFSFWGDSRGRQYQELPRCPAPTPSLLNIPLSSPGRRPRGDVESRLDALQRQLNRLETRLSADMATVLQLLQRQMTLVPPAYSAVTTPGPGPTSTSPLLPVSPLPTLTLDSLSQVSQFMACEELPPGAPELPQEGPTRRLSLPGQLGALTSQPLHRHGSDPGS
row,Compound,"hERG current change (%, negative = inhibition) at 10uM [%]"
1,CCC1CCCCN1CCCNC(=O)Cn1ncc2c([nH]c3ccc(C)cc32)c1=O (stereo not shown),-6.66
2,c1ccc2c(c1)CCCN2Cc1nnnn1C1CCCC1,-3.84
3,CC(O)c1nc2ccccc2n1CC(=O)Nc1ccc(F)cc1Cl (stereo not shown),14.2
4,Cn1c(-c2ccccc2)cnc1SCc1nc2ccccc2c(=O)[nH]1,-59.9
5,CC1CCCN(CC(=O)Nc2ccc(S(=O)(=O)N3CCCCC3)cc2)C1 (stereo not shown),-15.7
6,Cc1c(C(=O)Nc2ccccc2C(=O)N2CCCC2)cccc1[N+](=O)[O-],9.76
7,CCc1nc(NCCN2CCOCC2)c2oc3ccccc3c2n1.Cl,-28.2
8,O=C(/C=C/c1ccccc1)Nc1cc(NC(=O)/C=C/c2ccccc2)cc(C(=O)O)c1,21.4
9,CCO[C@@H]1OC(C(=O)NCc2nc3ccccc3[nH]2)=C[C@H](c2cn(C(C)=O)c3ccccc23)[C@H]1CCCO,-67.2
10,Cc1ccc(C(=O)CCC(=O)N2CCN(c3ccc(F)cc3)CC2)cc1,-10.1
11,CCCCC(=O)NC(c1ccccc1Cl)c1ccc2cccnc2c1O (stereo not shown),15.2
12,CNCCCC1c2ccccc2C=Cc2ccccc21.Cl,13.2
13,COc1cc(NC(=O)CN2CCN(S(=O)(=O)/C=C/c3ccccc3)CC2)cc(OC)c1OC,-14.8
14,CCOC(=O)CSc1nnc(CNC(=O)c2ccc(OC)cc2OC)n1-c1ccc(OC)cc1,-50.1
15,O=C(c1ccc2nc3ccc(Cl)cc3c(=O)n2c1)N1CCC2(CC1)OCCO2,-40.3
16,Cc1cccn2c(=O)c3cc(C(=O)NCCc4ccccc4)c(=N)n(CCCn4ccnc4)c3nc12,-74.4
17,CCCn1c(Cc2ccccc2)nnc1SCC(=O)N1CCOCC1,16.7
18,COc1ccc(CNC(=O)C(C)Sc2nc3ccccc3c(=O)n2CC2CCCO2)cc1 (stereo not shown),-78.7
19,CN(C)c1ccc2c3c(ccc(N(C)C)c13)C(=O)OC2,-59.1
20,COc1ccccc1N1CCN(C(=O)CN(c2ccc(C)c(C)c2)S(C)(=O)=O)CC1,-6.02
21,C=CCc1cc(C=O)cc(OCC)c1OCc1ccc(Cl)cc1,31.4
22,CC(=O)c1sc(NC(=O)c2oc3ccc(F)cc3c2C)nc1C,0.318
23,COCCSc1ccccc1C(=O)N1CCc2ccccc21,15.1
24,CCN(CC)CCCNC(=S)N(Cc1cccnc1)Cc1cc2cc(C)cc(C)c2[nH]c1=O,22.9
25,CCN(C(=O)Nc1ccccc1)c1ccccc1,4.25
26,CCn1c(SCC(=O)N2CCOCC2)nc2sc3c(c2c1=O)CCCC3,-5.19
27,O=C(Cc1cccc2ccccc12)NNC(=O)c1cccs1,15.7
28,O=C(/C=C/c1ccco1)Nc1cc(Cl)ccc1C(=O)O,-10.3
